Measurements taken from PubChem BioAssay (Tox21).
Several values for one entry are separate records, joined by “and”; a condition that tells them apart may be missing. Equal entries are not always repeated. Records with an inconclusive call do not appear. A call without a number means that no potency is given here. Activity calls are given as the source filed them. The call rests on the fitted dose curve; in most records, active means well fitted inhibition curve with a large enough effect in the repeat runs; inconclusive means weak or mixed curves, or effect the other way; inactive means no such curve, though single readings can be large or run the other way.

Molecular target: Androgen receptor (Homo sapiens) (UniProt P10275)
Sequence (P10275 whole entry, looked up): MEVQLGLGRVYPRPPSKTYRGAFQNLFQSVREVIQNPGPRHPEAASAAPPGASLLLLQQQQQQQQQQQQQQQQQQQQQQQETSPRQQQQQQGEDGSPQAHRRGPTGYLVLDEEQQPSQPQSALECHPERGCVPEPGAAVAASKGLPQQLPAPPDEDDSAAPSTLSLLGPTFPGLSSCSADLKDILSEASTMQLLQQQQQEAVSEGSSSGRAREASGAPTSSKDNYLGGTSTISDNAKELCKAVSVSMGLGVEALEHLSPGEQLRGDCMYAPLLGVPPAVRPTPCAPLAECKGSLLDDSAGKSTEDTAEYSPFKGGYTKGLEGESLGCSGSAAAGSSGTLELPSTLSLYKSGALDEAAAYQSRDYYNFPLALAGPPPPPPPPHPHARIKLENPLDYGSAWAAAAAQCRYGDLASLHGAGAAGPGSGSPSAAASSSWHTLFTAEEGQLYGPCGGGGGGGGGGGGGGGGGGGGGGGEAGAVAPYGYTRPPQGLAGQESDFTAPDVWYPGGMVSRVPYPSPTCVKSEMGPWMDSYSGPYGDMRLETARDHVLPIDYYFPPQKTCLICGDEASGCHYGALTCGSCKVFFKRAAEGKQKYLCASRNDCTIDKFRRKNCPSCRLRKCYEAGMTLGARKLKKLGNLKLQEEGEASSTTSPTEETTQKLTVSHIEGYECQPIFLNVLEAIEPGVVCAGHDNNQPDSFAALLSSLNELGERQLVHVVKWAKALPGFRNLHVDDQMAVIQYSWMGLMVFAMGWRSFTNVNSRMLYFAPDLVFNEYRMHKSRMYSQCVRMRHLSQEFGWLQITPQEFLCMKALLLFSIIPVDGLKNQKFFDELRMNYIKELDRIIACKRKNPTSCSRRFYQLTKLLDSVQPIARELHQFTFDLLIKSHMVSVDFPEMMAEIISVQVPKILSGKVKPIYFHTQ
Experiment: qHTS assay to identify small molecule antagonists of the androgen receptor (AR) signaling pathway using the MDA cell line (AID 743042; further: nearly all actives have a fitted effect of over 55% in size)
Settings: MDA-kb2 AR-luc, MMTV luciferase, R1881 antagonist, 16 h; series mostly up to 70.3 µM
In short: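 MDA-kb2 breast carcinoma cells carrying MMTV-luciferase (AR/GR responsive) were co-treated with compounds and the agonist R1881 for 16 h at 37C. Inhibition read as ONE-Glo luminescence; CellTiter-Fluor fluorescence measured in parallel for cytotoxicity.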
Potency means the concentration at half of the fitted maximal effect.

Compound	Potency
CNC(=O)O/N=C(\SC)C(=O)N(C)C	inactive
COC(C)(C)CCCC(C)C/C=C/C(C)=C/C(=O)OC(C)C (stereo not given)	inactive
CC(C)c1cccc(C(C)C)c1O	inactive
CC(C)CCCCCCOC(=O)c1ccccc1C(=O)OCCCCCCC(C)C	inactive
CC12CC1(C)C(=O)N(c1cc(Cl)cc(Cl)c1)C2=O (stereo not given)	19.3 µM (active) and 9.69 µM (active)
